Results: PubChem BioAssay (NCATS)
Where “and” joins values, the source holds several entries; their conditions need not be identical. Identical values can stand only once. Inconclusive results are not listed. Where a call stands in place of a potency, no number is given. Calls of active or inactive are those of the source. The call rests on the fitted dose curve; in most records, active means well fitted curve in the direction sought with a large enough effect; inconclusive means small, poorly fitted or top-dose-only effect, or another doubt; inactive means no such curve, though single readings can be large; an effect the other way counts as inactive or inconclusive.

Tests used:
[1] = Quantitative High-Throughput drug screen in 47 multiple myeloma cell lines against the NCATS MIPE library collection: Delta47_JCRB cell viability assay (AID 1918925; further: nearly all actives have a fitted effect of over 45% in size)
Procedure, shortened: (§1)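 Luminescent ATP measurement with CellTiter-Glo gives viability, scaled between DMSO-only wells (100%) and media-only wells (0%). Cells, 500 per well, faced library compounds for 48 hours at 37C.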

[2] = Quantitative High-Throughput drug screen in 47 multiple myeloma cell lines against the NCATS MIPE library collection: EJM_DSMZ cell viability assay (AID 1918926; further: nearly all actives have a fitted effect of over 30% in size)
Procedure, shortened: as §1

[3] = Quantitative High-Throughput drug screen in 47 multiple myeloma cell lines against the NCATS MIPE library collection: AMO1_DSMZ cell viability assay (AID 1918927; further: nearly all actives have a fitted effect of over 30% in size)
Procedure, shortened: as §1

[4] = Quantitative High-Throughput drug screen in 47 multiple myeloma cell lines against the NCATS MIPE library collection: ARD_JJKsccE7 cell viability assay (AID 1918929)
Procedure, shortened: as §1

[5] = Quantitative High-Throughput drug screen in 47 multiple myeloma cell lines against the NCATS MIPE library collection: Karpas620_DSMZ cell viability assay (AID 1918959); further: nearly all actives have a fitted effect of over 30% in size
Procedure, shortened: (§2)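 Steps: seed 500 cells per well; pin-transfer MIPE 4.0 library; incubate 48 h at 37C, 5% CO2, humidified; add CellTiter-Glo, 5 min room temperature; read luminescence.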

[6] = Quantitative High-Throughput drug screen in 47 multiple myeloma cell lines against the NCATS MIPE library collection: KMM1_JCRB cell viability assay (AID 1918960); further: nearly all actives have a fitted effect of over 30% in size
Procedure, shortened: (§3)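 CellTiter-Glo luminescence after 48 h exposure gives viability, scaled between DMSO-only (100%) and media-only (0%) controls. Library compounds are pinned onto 500 myeloma cells per well, incubated at 37C with 5% CO2.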

[7] = Quantitative High-Throughput drug screen in 47 multiple myeloma cell lines against the NCATS MIPE library collection: JIM3_ECACC cell viability assay (AID 1918963; further: nearly all actives have a fitted effect of over 35% in size)
Procedure, shortened: as §2

[8] = Quantitative High-Throughput drug screen in 47 multiple myeloma cell lines against the NCATS MIPE library collection: Karpas417_ECACC cell viability assay (AID 1918961); conditions: Karpas417 myeloma viability, CellTiter-Glo ATP luminescence, 48 h; viability (% of DMSO): at 45.8 µM (top of the series) unless noted
Procedure, shortened: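 CellTiter-Glo luminescence (ATP) after 48 h compound exposure, 37C/5% CO2; 500 cells/well; MIPE 4.0 approved/investigational drugs pinned in; DMSO = 100%, media only = 0% viability.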

[9] = Quantitative High-Throughput drug screen in 47 multiple myeloma cell lines against the NCATS MIPE library collection: KHM11_PLB cell viability assay (AID 1918962); further: nearly all actives have a fitted effect of over 35% in size
Procedure, shortened: as §2

[10] = Quantitative High-Throughput drug screen in 47 multiple myeloma cell lines against the NCATS MIPE library collection: ARP1_JJKsccF8 cell viability assay (AID 1918928; further: nearly all actives have a fitted effect of over 40% in size)
Procedure, shortened: as §3
Potency means the concentration at half of the fitted maximal effect.

| SMILES | Potency [1] | Potency [2] | Potency [3] | Potency [4] | Potency [5] | Potency [6] | Potency [7] | Potency [8] | Potency [9] | Potency [10] | viability (% of DMSO) [8] |
| --- | --- | --- | --- | --- | --- | --- | --- | --- | --- | --- | --- |
| NC(=O)c1cnccn1 | inactive | inactive | inactive | inactive | inactive | inactive | inactive | – | – | – | – |
| COc1c(Cl)cc2c([nH]c3cnccc32)c1NC(=O)c1cccnc1C | 2.96 µM (active) | 3.72 µM (active) | 5.26 µM (active) | 3.32 µM (active) | 18.7 µM (active) | – | inactive | 16.6 µM (active) | 2.96 µM (active) | – | – |
| Cc1cccc(-c2nn(C(=S)Nc3ccccc3)cc2-c2ccnc3ccccc23)n1 | 16.6 µM (active) | 11.8 µM (active) | inactive | – | inactive | inactive | 13.2 µM (active) | – | – | inactive | – |
| CNCc1ccc(-c2[nH]c3cc(F)cc4c3c2CCNC4=O)cc1 | inactive | inactive | 8.33 µM (active) | 5.9 µM (active) | inactive | – | – | – | – | inactive | – |
| CNC[C@H](O)c1cccc(O)c1 | inactive | inactive | inactive | inactive | – | 5.26 µM (active) | inactive | – | – | inactive | – |
| COc1cccc2cc(-c3nc(C4CCC(C(=O)O)CC4)n4ncnc(N)c34)[nH]c12 (centres undefined) | 0.469 µM (active) | 0.187 µM (active) | 0.372 µM (active) | – | 0.59 µM (active) | – | – | – | – | 0.662 µM (active) | – |
| COc1ccc2c3n(c(=NC(=O)c4cccnc4)nc2c1OC)CCN3 | 2.09 µM (active) | 7.43 µM (active) | 18.7 µM (active) | – | 7.43 µM (active) | – | 18.7 µM (active) | inactive | – | 2.64 µM (active) | – |
| CC(C)(C)NCC(O)c1ccc(O)c(CO)c1 (centres undefined) | inactive | inactive | inactive | 0.0526 µM (active) | inactive | 0.059 µM (active) | inactive | – | inactive | – | – |
| Nc1ccc(S(=O)(=O)Nc2ccnn2-c2ccccc2)cc1 | inactive | inactive | inactive | inactive | inactive | inactive | inactive | inactive | – | – | – |
| NNCCc1ccccc1 | inactive | inactive | 18.7 µM (active) | inactive | 16.6 µM (active) | – | inactive | inactive | – | 20.9 µM (active) | – |
| CS(=O)(=O)c1cccc(CNc2nc(Nc3ccc4c(c3)CCC(=O)N4)ncc2C(F)(F)F)c1 | 18.7 µM (active) | 23.5 µM (active) | 9.35 µM (active) | 5.9 µM (active) | 4.69 µM (active) | 4.18 µM (active) | 18.7 µM (active) | 2.64 µM (active) | 14.8 µM (active) | – | – |
| O=C(Nc1cccnc1)N1CCC(Cc2cccc(Oc3ccc(C(F)(F)F)cn3)c2)CC1 | 9.35 µM (active) | 18.7 µM (active) | 9.35 µM (active) | 11.8 µM (active) | 14.8 µM (active) | 7.43 µM (active) | – | – | – | 18.7 µM (active) | – |
| COc1ccccc1[C@H](c1cccc2ccccc12)[C@@](C)(C#N)C(=O)N1CCC(c2cccc(C(F)(F)F)c2)CC1 | 8.33 µM (active) | 13.2 µM (active) | 2.64 µM (active) | 4.18 µM (active) | – | – | 9.35 µM (active) | – | 6.62 µM (active) | 8.33 µM (active) | – |
| C#Cc1cccc(Nc2ncnc3cc(OCCOC)c(OCCOC)cc23)c1 | 4.18 µM (active) | 6.62 µM (active) | 1.05 µM (active) | 5.9 µM (active) | 4.69 µM (active) | – | 9.35 µM (active) | – | 3.32 µM (active) | – | – |
| NC[C@H](O)c1ccc(O)c(O)c1 | inactive | inactive | inactive | inactive | inactive | inactive | inactive | – | – | – | – |
| Cc1ccc(N(CC2=NCCN2)c2cccc(O)c2)cc1 | inactive | inactive | 23.5 µM (active) | – | – | – | – | – | – | – | – |
| COc1ccc(-c2ccc3c(N4CCOCC4)nc(N4C[C@@H](C)O[C@@H](C)C4)nc3n2)cc1CO | 0.296 µM (active) | 1.66 µM (active) | 1.32 µM (active) | 1.32 µM (active) | 1.05 µM (active) | 0.209 µM (active) | – | 0.148 µM (active) | 0.0935 µM (active) | – | – |
| CCCc1nc2c(C)cc(-c3nc4ccccc4n3C)cc2n1Cc1ccc(-c2ccccc2C(=O)O)cc1 | inactive | inactive | inactive | inactive | inactive | inactive | inactive | – | – | – | – |
| Oc1ccc(C2CNCCc3c2cc(O)c(O)c3Cl)cc1 (centres undefined) | inactive | inactive | inactive | inactive | inactive | inactive | inactive | – | – | – | – |
| COc1ccc([C@@H]2CC(=O)c3c(O)cc(O[C@@H]4O[C@H](CO[C@@H]5O[C@@H](C)[C@H](O)[C@@H](O)[C@@H]5O)[C@@H](O)[C@H](O)[C@@H]4O)cc3O2)cc1O | inactive | inactive | inactive | inactive | inactive | inactive | inactive | inactive | – | inactive | – |

| SMILES | Potency [1] | Potency [2] | Potency [3] | Potency [4] | Potency [5] | Potency [6] | Potency [7] | Potency [8] | Potency [9] | Potency [10] | viability (% of DMSO) [8] |
| --- | --- | --- | --- | --- | --- | --- | --- | --- | --- | --- | --- |
| CC(C[N+](C)(C)C)OC(N)=O (centres undefined) | inactive | inactive | inactive | inactive | inactive | inactive | 0.0083 µM (active) | – | inactive | – | – |
| CS(=O)(=O)Oc1ccc2c(NC(N)=O)c(C(=O)c3ccc(Cl)cc3Cl)oc2c1 | 14.8 µM (active) | inactive | 9.35 µM (active) | 8.33 µM (active) | 10.5 µM (active) | – | – | – | – | – | – |
| O=C(O)CCc1ccc(NCc2cccc(Oc3ccccc3)c2)cc1 | inactive | inactive | inactive | inactive | inactive | inactive | inactive | inactive | – | – | – |
| CC1(C)CNc2cc(NC(=O)c3cccnc3NCc3ccncc3)ccc21 | inactive | 2.64 µM (active) | inactive | inactive | inactive | inactive | inactive | – | – | – | – |
| Clc1cccc(Cl)c1NC1=NCCN1 | inactive | inactive | inactive | – | inactive | inactive | inactive | – | inactive | inactive | – |
| COc1ccc(COc2cc3oc(=O)c4cc(C(C)O)ccc4c3cc2OC)cc1 (centres undefined) | 11.8 µM (active) | 16.6 µM (active) | 5.9 µM (active) | 3.72 µM (active) | 4.69 µM (active) | 4.69 µM (active) | 16.6 µM (active) | – | 7.43 µM (active) | – | – |
| C[C@]12CC[C@H](O)CC1=CC[C@@H]1[C@H]2CC[C@]2(C)C(c3cccnc3)=CC[C@H]12 | inactive | inactive | inactive | – | inactive | inactive | inactive | – | – | inactive | – |
| Cc1cnc(NC(=O)C2=C(O)c3ccccc3S(=O)(=O)N2C)s1 | inactive | inactive | inactive | – | inactive | inactive | inactive | – | – | inactive | – |
| Nc1nc2[nH]cc(CCc3ccc(C(=O)N[C@@H](CCC(=O)O)C(=O)O)cc3)c2c(=O)[nH]1 | inactive | inactive | 0.526 µM (active) | 0.469 µM (active) | inactive | 0.59 µM (active) | 0.833 µM (active) | – | – | – | – |
| CCCn1c(=O)c2[nH]c(C34CC5CC3C[C@@H](C5)C4)nc2n(CCC)c1=O | inactive | 16.6 µM (active) | 0.0264 µM (active) | inactive | inactive | – | inactive | – | – | – | – |
| O=c1[nH]cnc2[nH]ncc12 | inactive | inactive | inactive | 23.5 µM (active) | inactive | – | inactive | inactive | – | inactive | – |
| CN(C)C(=O)c1ccc(S(=O)(=O)c2ccc(NC(=O)[C@@](C)(O)C(F)(F)F)c(Cl)c2)cc1 | 10.5 µM (active) | 23.5 µM (active) | 14.8 µM (active) | – | – | – | – | – | – | – | – |
| N[C@@H]1CONC1=O | inactive | inactive | inactive | inactive | inactive | inactive | inactive | inactive | – | – | – |
| CC(c1cc2ccccc2s1)N(O)C(N)=O (centres undefined) | inactive | inactive | inactive | inactive | – | inactive | inactive | – | – | inactive | – |
| CC(C=CC1=C(C)CCCC1(C)C)=CC=CC(C)=CC(=O)O | 11.8 µM (active) and 4.18 µM (active) | 13.2 µM (active) | – | 23.5 µM (active) | – | inactive | 20.9 µM (active) and 4.69 µM (active) | – | 5.9 µM (active) | – | – |
| Oc1cccc(-c2nc(N3CCOCC3)c3oc4ncccc4c3n2)c1 | 0.0171 µM (active) | 6.79 µM (active) | 0.171 µM (active) | – | 0.0959 µM (active) | 0.0136 µM (active) | 0.0762 µM (active) | – | – | – | 2.23% [at 92.2 µM] (active) |
| O=C(Nc1ccc(F)c(C(F)(F)F)c1)Nc1nnc(-c2ccncc2)s1 | 2.96 µM (active) | 5.9 µM (active) | – | inactive | – | – | – | – | – | – | – |
| CNC(=O)c1ccc(C)c(-n2c(C)cc(OCc3ccc(F)cc3F)c(Br)c2=O)c1 | 14.8 µM (active) | 20.9 µM (active) | 16.6 µM (active) | – | – | 4.69 µM (active) | 16.6 µM (active) | – | – | – | – |
| CC[C@H](Nc1ncnc2nc[nH]c12)c1nc2cccc(F)c2c(=O)n1-c1ccccc1 | 5.26 µM (active) | 14.8 µM (active) | inactive | – | inactive | inactive | 16.6 µM (active) | inactive | 4.69 µM (active) | – | – |
| Cc1c(CN2CCN(C(=O)C(C)C)CC2)sc2c(N3CCOCC3)nc(-c3cnc(N)nc3)nc12 | 0.0469 µM (active) | 0.833 µM (active) | 0.166 µM (active) | – | – | 0.059 µM (active) | 0.418 µM (active) | – | 0.132 µM (active) | – | – |
